Assay outcomes as filed in PubChem BioAssay.
This is a sample that favours compounds with a hit; in the whole collection about 6.3% have one here.
PMK inhibit: blocks S. pneumoniae phosphomevalonate kinase; purified PMK, PK/LDH-coupled NADH absorbance 340 nm; inhibition, % at 10 µM; actives 0.49% (n = 65,000);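 active = top-ranked compounds by inhibition in the single 10 µM screen, taking a fixed number of the strongest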
A340 absorber: absorbance at 340 nm | fold change at 10 µM | 65,000 tested, under 10 active | compound absorbance at 340 nm, fold over control;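 active = at 10 µM dose, initial 340 nm absorbance at least 2 fold that of control wells; inactive = change under 2 fold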;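 note: initial absorbance extrapolated from kinetic A340 decline of NADH oxidation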
NADH coupling: blocks coupling enzymes of NAD/NADH assays; coupled PK/LDH NADH assays, four targets; IC50, µM (titrated, usually from 10 µM); actives 0.02% (n = 65,000); AID 774;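 active = single-dose screening hits from any of four coupled enzyme assays that gave an IC50 when retested across doses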;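 note: the DPM-DC format reads NADH fluorescence rather than 340 nm absorbance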
MK inhibit: blocks S. pneumoniae mevalonate kinase | purified MK, PK/LDH-coupled NADH absorbance 340 nm | actives 0.48% (n = 65,000) | inhibition, % at 10 µM;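 active = ranked among the strongest by inhibition in the single 10 µM screen, a fixed top-ranked set picked for dose follow-up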
Spn DPM-DC inh: blocks S. pneumoniae diphosphomevalonate decarboxylase; purified DPM-DC, PK/LDH coupled NADH fluorescence; calls only at 10 µM; actives 0.49% (n = 65,000); AID 556;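 active = the 320 compounds with the highest percent inhibition in the single-dose primary screen, excluding strongly autofluorescent ones, cut at about 32% in these data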;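 note: kinetic rate of NADH fluorescence loss reporting ADP formed by the decarboxylase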
Autofluor 339: intrinsic fluorescence of library compounds, ex339/em460 – biochemical, MLSMR library, data from DPM-DC assay, artefact control, profiling panel. compound autofluorescence, ex339/em460 nm, NADH buffer; stronger effect = higher value; 1 = no-compound wells, NADH background. fluorescence fold increase at 10 µM. actives 5.5% (n = 65,000). AID 709;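 active = at 10 µM, mean starting fluorescence two-fold or more over control wells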;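 note: signal is the first read of a kinetic run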
Of the large screens only hits and unclear results are named; the others gave an inactive call; [ ] = remark or other dose.

Cc1cnn(C(=O)c2oc3ccccc3c2C)c1	none
CCc1cc2c(CN3CCN(CCO)CC3)cc(=O)oc2cc1O	Autofluor 339 2.9 (not shown: Spn DPM-DC inh)
CCc1c(C)sc(NC(=O)c2cccs2)c1C(=O)OC(C)C	Autofluor 339 2.1 (not shown: Spn DPM-DC inh)
CCCCOc1ccc(CN2CCC(O)CC2)cc1	MK inhibit 41.0
CCc1cc(=O)oc2cc(C)cc(O)c12	none
COc1ccc2c(c1)CCc1cc(C(=O)N3CCN(c4ccc(N5CCOCC5)nn4)CC3)sc1-2	Autofluor 339 2.5 (not shown: Spn DPM-DC inh)
Cc1cc(OCC(=O)C(C)(C)C)c2c(C)c(C)c(=O)oc2c1	Autofluor 339 2.1 (not shown: Spn DPM-DC inh)
O=C(CSc1nnc(-c2ccc(Cl)s2)o1)N1CCc2ccccc21	Autofluor 339 2.05
CCCCc1c(C)c2ccc(OC)c(/C(C)=N\O)c2oc1=O	Autofluor 339 2.5 (no result: MK inhibit)
CC(C)(C)n1nnnc1C(c1cc2cc3c(cc2[nH]c1=O)OCCO3)N1CCSCC1 (configuration not stated)	Autofluor 339 3.31 (not shown: Spn DPM-DC inh)
Cc1ccc(CNC(=O)c2cc3c(=O)n4ccccc4nc3n(CC3CCCO3)c2=N)cc1 (configuration not stated)	Autofluor 339 2.4 (not shown: Spn DPM-DC inh)
Cc1c(NC(=O)CN2c3cccc4cccc(c34)S2(=O)=O)c(=O)n(-c2ccccc2)n1C	Spn DPM-DC inh active[may fluoresce], Autofluor 339 2.52
Cc1cc(C)n(-c2nc3c(c(=O)n(C)c(=O)n3C)n2Cc2cccc(Br)c2)n1	none
Cc1ccc(OCC(=O)Nc2ccc(-c3nc4ncccc4o3)cc2)c(C)c1	Autofluor 339 2.2 (not shown: Spn DPM-DC inh)
Cc1ccc(-c2nc(C#N)c(NCc3ccco3)o2)cc1	Autofluor 339 3.7 (not shown: Spn DPM-DC inh)
NC1C2CN(c3nc4c(cc3F)c(=O)c(C(=O)O)cn4-c3ccc(F)cc3F)CC12 (configuration not stated)	Autofluor 339 2.11
COc1ccc(S(=O)(=O)N(CC(=O)N2CCCC2)Cc2ccccc2)cc1	none
COC(=O)c1ccc(C(=O)OC)c(NC(=O)c2cnc3n(c2=O)CCS3)c1	Autofluor 339 2.4
O=C(OCC1COc2ccccc2O1)c1c(F)cccc1F (configuration not stated)	none
Cc1nc2sc3c(NCc4ccco4)ncnc3c2c2c1COC(C)(C)C2	none
CCS(=O)(=O)N1CCN(C2CCC(C)CC2)CC1 (configuration not stated)	MK inhibit 61
Cc1ccc2c(c1)NC(=O)C(CC(=O)N(C)Cc1ccccc1)O2 (configuration not stated)	none
Cc1ccc(C2C3=C(CC(C)(C)CC3=O)Nc3n[nH]c(C)c32)cc1 (configuration not stated)	Autofluor 339 4.93 (not shown: Spn DPM-DC inh)
CC(C)CNc1oc(-c2ccc(F)cc2)nc1C#N	Autofluor 339 2.4 (not shown: Spn DPM-DC inh)
O=C(CN(Cc1ccco1)S(=O)(=O)c1cccs1)Nc1ccccc1C(F)(F)F	none
CCOC(=O)c1cnc2c(-c3ccccc3)c(C)nn2c1N	none
CCOC(=O)c1cc2ccc(OC(=O)c3ccco3)cc2oc1=O	Autofluor 339 3.7 (not shown: Spn DPM-DC inh)
OC1(c2ccccc2F)CCN(Cc2nnnn2CCc2ccccc2)CC1	none
CCn1c2ccccc2c2nnc(SCC(=O)Nc3cc(C)on3)nc21	none
CCN1CCN(Cc2c(O)ccc3c(=O)c(-c4ccccc4OC)coc23)CC1	Autofluor 339 5 (not shown: Spn DPM-DC inh)
CC(Sc1ccc2nnc(-c3ccc(F)cc3)n2n1)C(=O)O (configuration not stated)	none
Cc1cc(C)c2c(N)c(C(=O)Nc3nccs3)sc2n1	Autofluor 339 2.1 (not shown: Spn DPM-DC inh)
CCOC(=O)CSc1nc(N(C)C)nc(N(C)C#N)n1	none
CCOC(=O)CSc1nnnn1-c1cc(OC)ccc1OC	none
COc1cccc(C2/C(=C(\O)c3ccc4c(c3)OCCO4)C(=O)C(=O)N2CCCN(C)C)c1OC (configuration not stated)	none
CC(C)OCCCn1c(=S)[nH]c2cc3c(cc2c1=O)OCO3	none
O=C(Nc1ccc(-n2nncc2-c2ccco2)cc1)c1ccc(F)cc1	none
O=C(CSc1cc(Cl)ccc1Cl)NCC1CCCO1 (configuration not stated)	PMK inhibit 25.0
COc1ccccc1NC(=O)c1nc[nH]c1C(=O)Nc1ccccc1OC	Autofluor 339 2.3
